DT40 TDP1 CPT – qHTS for Inhibitors of human tyrosyl-DNA phosphodiesterase 1 (TDP1): qHTS in cells in presence of CPT | AID 686979, 2013 | 12% of 420,000 active | Potency, µM (series often up to 46.2 µM), for the others: top-dose activity change, negative = growth inhibition, actives largely listed as inhibitors | chicken DT40 Tdp1-/-;hTDP1 cells + 20 nM CPT, ATP luminescence, 48 h; further: potency means the concentration at half of the fitted maximal effect; on the % scale 0 is the no-effect control and ±100 the full control effect; nearly all actives have a fitted effect of over 55% in size
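Chicken DT40 Tdp1-/- cells stably complemented with human TDP1 were seeded at 400 cells/well in medium containing 20 nM camptothecin, exposed to pin-transferred compounds, and grown at 37 °C for at least 48 hr. Viability was read as ATP luminescence.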
TGFb inhibitor – qHTS for Inhibitors of TGF-b; HepG2 CAGA-GFP TGF-b/SMAD3 reporter, GFP fluorescence, 18 h; TGF-beta stimulated, 500 pg/mL final; Potency, µM (series often up to 46.1 µM), inactives show at the highest dose activity, negative = inhibition, most hits filed as inhibitors; 1.2% of 410,000 active; further: potency means the concentration at half of the fitted maximal effect; on the % scale 0 is the no-effect control and ±100 the full control effect; nearly all actives have a fitted effect of over 65% in size
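First, reporter cells (HEPG2 CAGA-GFP) rested 2 h at 37 degrees C. Next, compounds were pinned in and TGF-beta added to 500 pg/mL final. After 18 h, GFP was imaged per cell and summed per well.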
TDP1 inh – qHTS Assay for Inhibitors of Tyrosyl-DNA Phosphodiesterase (TDP1); AID 485290, 2010; recombinant TDP1, AlphaScreen DNA substrate cleavage; 0.28% of 350,000 active; Tyrosyl-DNA phosphodiesterase 1 (Homo sapiens), Q9NUW8; Potency, µM (highest dose often 130 µM), for inactives: top-dose activity change, negative = inhibition, actives largely listed as inhibitors; further: potency means the concentration at half of the fitted maximal effect; on the % scale 0 is the no-effect control and ±100 the full control effect; nearly all actives have a fitted effect of over 40% in size
Target sequence (Q9NUW8 whole entry, looked up): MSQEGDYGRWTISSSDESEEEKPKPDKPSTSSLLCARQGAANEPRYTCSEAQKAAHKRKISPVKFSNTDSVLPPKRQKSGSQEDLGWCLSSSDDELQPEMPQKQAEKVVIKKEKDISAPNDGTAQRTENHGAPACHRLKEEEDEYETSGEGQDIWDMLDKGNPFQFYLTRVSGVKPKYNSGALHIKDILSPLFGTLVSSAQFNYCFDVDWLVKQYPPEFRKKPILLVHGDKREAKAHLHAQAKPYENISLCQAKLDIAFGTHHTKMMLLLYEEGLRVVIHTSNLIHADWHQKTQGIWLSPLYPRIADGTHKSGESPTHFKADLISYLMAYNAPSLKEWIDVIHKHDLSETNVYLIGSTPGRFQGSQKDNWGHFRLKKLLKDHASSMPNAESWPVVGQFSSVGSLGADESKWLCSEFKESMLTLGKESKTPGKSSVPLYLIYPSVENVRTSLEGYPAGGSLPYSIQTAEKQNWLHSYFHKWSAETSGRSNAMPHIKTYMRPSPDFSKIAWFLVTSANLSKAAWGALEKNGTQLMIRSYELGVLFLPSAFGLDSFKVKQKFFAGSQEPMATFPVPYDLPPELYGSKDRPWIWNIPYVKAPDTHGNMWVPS
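Recombinant human Tdp1 (E. coli-expressed, 1 nM final) preincubated with compounds 15 min at room temperature, then 5'-biotin/3'-phosphotyrosine-FITC DNA substrate (15 nM final) added for 5 min. AlphaScreen beads (10 ug/ml final) added 10 min; cleavage lowers signal.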
DT40 TDP1 no CPT – qHTS for Inhibitors of human tyrosyl-DNA phosphodiesterase 1 (TDP1): qHTS in cells in absence of CPT; DT40 Tdp1-/- hTDP1 cells, no CPT, ATP luminescence, 48 h; Potency, µM (doses to about 46.2 µM), for inactives: at the highest dose activity change, negative = growth inhibition, actives largely listed as inhibitors; 15% of 420,000 active; AID 686978, 2013; further: potency means the concentration at half of the fitted maximal effect; on the % scale 0 is the no-effect control and ±100 the full control effect; nearly all actives have a fitted effect of over 55% in size
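Chicken DT40 Tdp1-/- cells stably complemented with human TDP1 were seeded at 400 cells/well with DMSO in place of 20 nM camptothecin. After compound pinning, cells grew at least 48 hr at 37 °C; viability read by CellTiter-Glo luminescence.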
HepG2 viability – qHTS for Inhibitors of TGF-b: Cytotox Counterscreen; HepG2 CAGA-GFP viability, ATP luminescence, 18 h; Potency, µM (titrated, usually from 46.1 µM), without a hit: at the top dose activity change, negative = cytotoxicity, hits mostly cytotoxic; 0.76% of 410,000 active; AID 588856, 2011; further: potency means the concentration at half of the fitted maximal effect
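HepG2 CAGA-GFP cells (1000/well, DMEM with 1% FBS) received compound, then TGF-beta at 500 pg/mL final, and were incubated 18 hours at 37 degrees C. Viability was read by CellTiter-Glo luminescence. Media-only wells were set as complete cell-killing and DMSO as no toxicity.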
IL1B secr inh – qHTS for Inhibitors of Inflammasome Signaling: IL-1-beta AlphaLISA Primary Screen | THP-1 LPS/ATP IL-1B secretion, AlphaLISA, 16 h; stronger effect = lower value | activity change, % at 57.5 µM | 4.7% of 360,000 active | AID 743279, 2014; in the data active means activity change below about -50%; inconclusive means mostly about -30% to -49%; further: on the % scale 0 is the no-effect control and ±100 the full control effect
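THP-1 cells pretreated 1 hr with compounds (up to 57.5 uM final), then stimulated with LPS (250 ng/mL final) plus ATP (1.25 mM final); secreted IL-1B measured by AlphaLISA after 16 hr, decreased signal indicating inhibition.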
Starred values were filed as active, the others as inactive; ? = inconclusive; . = not tested or not shown; [ ] = dose if it differs, or a comment. Sampled rows, rich in hits. Any-hit rate of the full collection: about 18%. Unless noted, the call rests on the fitted dose curve; in most records, active means well fitted curve in the direction sought with a large enough effect; inconclusive means small, poorly fitted or top-dose-only effect, or another doubt; inactive means no such curve, though single readings can be large; an effect the other way counts as inactive or inconclusive.

SMILES | DT40 TDP1 CPT | TGFb inhibitor | TDP1 inh | DT40 TDP1 no CPT | HepG2 viability | IL1B secr inh
O=C(CN(Cc1cccs1)S(=O)(=O)c1ccc(S(=O)(=O)NC2CCCCC2)cc1)Nc1ccccc1 | 21µM* | ? | 5% | 18µM* | -4% | -16
CCOC(=O)N1CCC(n2c(SCC(=O)c3ccccc3)nc3ccsc3c2=O)CC1 | 2.6µM* | -5% | -3% | 2.9µM* | -31% | -16
COc1cc(Nc2nc3ccccc3n3nnnc23)cc(OC)c1OC | 8.2µM* | -5% | 7% | 9.2µM* | -3% | -1
CC(NCCC(c1ccccc1)c1ccccc1)c1ccccc1 (configuration not stated) | 6.5µM* | ? | 5% | 5.2µM* | -95% | ?
Cc1c(O)ccc(C(=O)CN2CCN(c3ccc(F)cc3)CC2)c1O | ? | 7% | 1% | 16µM* | -2% | 23
Cc1ccc2c(CNCCc3ccccc3)c(C(=O)O)n(Cc3ccccc3C)c2c1 | ? | -9% | 6% | ? | -19% | .
O=C(COC(=O)C1(c2ccccc2F)CCCC1)NCc1ccc2c(c1)OCO2 | ? | 5% | 5% | ? | 0% | -73*
Cc1cccc(NC(=O)CCc2nc3sc4c(c3c(=O)[nH]2)CCCC4)c1 | ? | ? | . | ? | -45% | 0
CCSc1ccc2c(c1)N(CCCN1CCN(C)CC1)c1ccccc1S2 | 26µM* | ? | 23%[21 µM] | ? | -84% | -57*
Fc1ccc(-c2ccnc(=S)[nH]2)cc1 | 21µM* | -2% | 4% | ? | -35% | 0
COC(=O)c1ccc(CNC(=O)C(C)N=C2NS(=O)(=O)c3ccccc32)cc1 (configuration not stated) | 17% | -16% | -4% | ? | 0% | -4
CCN(C1CCCCC1)S(=O)(=O)c1ccc(S(=O)(=O)NCc2ccncc2)cc1 | 7.3µM* | ? | 0% | 9.2µM* | -19% | ?
O=C(CN1CCN(c2ccc(O)cc2)CC1)NC(=O)NCc1ccco1 | 3% | 3% | -5% | -24% | 6% | 37
CCCC[C@H](NC(C)=O)C(=O)N[C@H]1CC(=O)NCCCC[C@@H](C(N)=O)NC(=O)[C@H](Cc2c[nH]c3ccccc23)NC(=O)[C@H](CCCN=C(N)N)NC(=O)[C@@H](Cc2ccccc2)NC(=O)[C@H](Cc2cnc[nH]2)NC1=O | . | . | 10% | . | . | .
Cc1ccc(CNCCCSc2nc(C)cc(C)n2)cc1 | ? | 1% | 6% | ? | -28% | ?
CCc1ccccc1NC(=O)N1CCc2ccccc21 | 23µM* | -5% | -5% | ? | 5% | -4
COc1ccc(N2CCN(CC(=O)c3ccc(Cl)cc3)CC2)cc1 | -23% | -2% | . | 16% | -41% | 10
COc1ccccc1NC(=O)c1cc2ccc3cccnc3c2[nH]1 | 3.7µM* | ? | 7% | 26µM* | -64% | .
N#Cc1ccc(CSc2nnc(-c3ccccn3)n2-c2ccccc2)cc1 | ? | 11% | 2% | ? | -8% | -18
COC(=O)[C@]1(C)N[C@H](CN(C)C(=O)c2ccc(F)cc2)[C@@H]2C(=O)N(Cc3ccccc3)C(=O)[C@@H]21 | -28% | 15% | 2% | 1% | 6% | -21
CN(C(=O)CSc1nnc(CN2CCCC2)n1Cc1ccccc1)c1ccccc1 | -11% | -2% | -3% | -7% | -2% | 2
O=C(CCCc1cccs1)Nc1nc(-c2ccc(F)cc2)cs1 | ? | -5% | 2% | 8.2µM* | -14% | -18
c1ccc(-c2nnc(N3CCOCC3)nc2-c2ccccc2)cc1 | 16µM* | -32% | 6% | ? | -20% | -9
Cc1cccc(CC(C)NC(=O)c2oc3c(F)cccc3c2C)n1 (configuration not stated) | ? | -20% | . | 10µM* | -15% | -1
CCN(C(=O)COC(=O)Cc1ccc(F)cc1)c1c(N)n(Cc2ccccc2)c(=O)[nH]c1=O | -17% | 1% | 0% | -3% | 4% | -3
SMILES | DT40 TDP1 CPT | TGFb inhibitor | TDP1 inh | DT40 TDP1 no CPT | HepG2 viability | IL1B secr inh
Cc1csc(N(C(=O)c2ccccc2F)c2ccccc2)n1 | 23µM* | 6% | 2% | 10µM* | 1% | 11
CN(c1ccc(F)cc1)S(=O)(=O)N1CCCC(C(=O)NCc2cccc(Br)c2)C1 (configuration not stated) | 15µM* | 8.9µM* | -13% | 12µM* | -54% | .
Cc1ccc(OC(C)C(=O)Nc2ccc(F)cc2)c([N+](=O)[O-])n1 (configuration not stated) | -8% | 5% | 2% | -7% | 8% | 1
CC(=O)Nc1ccc(OCC(=O)NCc2ccccc2)cc1 | 23% | 11% | 6% | -1% | 7% | -19
CCOc1ccc(CCN2C(=O)C(=O)N([C@@H](Cc3ccccc3)CN3CCC[C@H]3CN3C(=O)C(=O)NC[C@@H]3Cc3ccc(O)cc3)C[C@@H]2Cc2ccc(O)cc2)cc1 | ? | . | . | ? | . | -60*
CCCCSc1nnc2c(n1)OC(c1ccc(Br)s1)Nc1ccccc1-2 (configuration not stated) | ? | 17% | . | 18µM* | 3% | .
Nc1c(C(=O)Nc2ccccc2)sc2nc3c(cc12)CN(Cc1ccccc1)CC3 | ? | 40% | 9% | 23µM* | 1% | .
COc1ccc(C)cc1NC(=O)Cc1ccc(NC(=O)N2CCCCc3ccccc32)cc1 | ? | -5% | 7% | ? | -19% | .
Cc1cccn2c(=O)c(/C=C(\C#N)c3nc4ccccc4n3C)c(Oc3ccc(Cl)cc3)nc12 | ? | 4% | 1% | 8.2µM* | 7% | .
CN(Cc1nccs1)C(=O)c1ccc2nc(Cc3ccccc3F)oc2c1 | ? | 0% | -2% | ? | -15% | -9
CCC(=O)Nc1cccc(C2=NOC3(C2)C[C@@H](C(N)=O)N(C(=O)C(c2ccccc2)c2ccccc2)C3)c1 (some centres not stated) | -1% | ? | 2% | -1% | 0% | -1
CC1=CC2=NC(=O)/C(=C\c3cccn3CCOc3ccc(C)c(C)c3)C(=N)N2O1 | ? | 0% | 7% | ? | -2% | -60*

Screens deposited in PubChem by National Center for Advancing Translational Sciences (NCATS).
